Source: PubChem BioAssay (National Center for Advancing Translational Sciences (NCATS))
Shown are actives, neighbours in structure and some others; about 17% of the full set was active somewhere.
TGFb SMAD3 inh – blocks TGF-b signaling; HepG2 CAGA-GFP TGF-b/SMAD3 reporter, GFP fluorescence, 18 h; TGF-beta stimulated, 500 pg/mL final; actives 1.2% (n = 410,000); Potency, µM (top dose mostly 46.1 µM), actives largely listed as inhibitors; also: nearly all actives have a fitted effect of over 65% in size
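Read-out: total well GFP (ex488/em500-530) summed from mean per-cell fluorescence. Cells: HEPG2 CAGA-GFP, 1% FBS DMEM, 18 h at 37 degrees C with 500 pg/mL final TGF-beta. Unstimulated wells served as the full-inhibition control; stimulated DMSO wells = 0%.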
ATXN viability – cell viability loss in ATXN counter-screen; actives 0.49% (n = 400,000); S2 cells (HEK-293 line with an ATXN2-luciferase reporter) viability, CellTiter-Fluor protease fluorescence, 24 h; Potency, µM (series often up to 56.7 µM), actives largely listed as cytotoxic; also: nearly all actives have a fitted effect of over 40% in size
HepG2 viability – kills HepG2 cells in TGF-b inhibitor counter-screen | HepG2 CAGA-GFP viability, ATP luminescence, 18 h | Potency, µM (highest dose often 46.1 µM), actives largely listed as cytotoxic | actives 0.76% (n = 410,000) | AID 588856
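HepG2 CAGA-GFP cells (1000/well, DMEM with 1% FBS) received compound, then TGF-beta at 500 pg/mL final, and were incubated 18 hours at 37 degrees C. Viability was read by CellTiter-Glo luminescence. Media-only wells were set as complete cell-killing and DMSO as no toxicity.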
DT40 TDP1 no CPT – qHTS for Inhibitors of human tyrosyl-DNA phosphodiesterase 1 (TDP1): qHTS in cells in absence of CPT. DT40 Tdp1-/- hTDP1 cells, no CPT, ATP luminescence, 48 h. Potency, µM (top dose mostly 46.2 µM), hits mostly inhibitors. actives 15% (n = 420,000); also: nearly all actives have a fitted effect of over 55% in size
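Chicken DT40 Tdp1-/- cells stably complemented with human TDP1 were seeded at 400 cells/well with DMSO in place of 20 nM camptothecin. After compound pinning, cells grew at least 48 hr at 37 °C; viability read by CellTiter-Glo luminescence.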
TDP1 cell CPT – DT40-hTDP1 cell growth loss with CPT; Potency, µM (doses to about 46.2 µM), actives largely listed as inhibitors; actives 12% (n = 420,000); chicken DT40 Tdp1-/-;hTDP1 cells + 20 nM CPT, ATP luminescence, 48 h; also: nearly all actives have a fitted effect of over 55% in size
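Cell growth measured by CellTiter-Glo luminescence after a minimum 48 h, 37 C compound exposure with 20 nM CPT in Tdp1-knockout DT40 cells stably expressing hTDP1, seeded 400/well; qHTS titration format.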
ATXN2 expr inh – reduces ATXN2 reporter expression in HEK-293 cells; HEK-293 ATXN2-luciferase reporter, luminescence, 24 h; Potency, µM (top dose mostly 57 µM), usual class: inhibitors; actives 0.72% (n = 360,000); AID 1745845; also: nearly all actives have a fitted effect of over 55% in size
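qHTS (up to 57 uM final) was run with 24 h compound exposure of reporter cells at 37 °C. Each well was multiplexed: SteadyGlo luminescence measured ATXN2-luciferase expression after a fluorogenic Gly-Phe-AFC viability readout (25 uM final).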
Numbers stand for hits; n = inactive; u = inconclusive; x = no result shown; [ ] = dose if it differs, or a comment. Calls follow the shape of the dose curve; as a rule, active = well fitted curve in the direction sought with a large enough effect; inconclusive = small, poorly fitted or top-dose-only effect, or another doubt; inactive = no such curve, though single readings can be large; an effect the other way counts as inactive or inconclusive.

SMILES	TGFb SMAD3 inh	ATXN viability	HepG2 viability	DT40 TDP1 no CPT	TDP1 cell CPT	ATXN2 expr inh
CCOC(=O)c1[nH]c(C)c(C(=O)NCc2ccc(Cl)cc2)c1C	n	n	n	n	u	n
O=C(N/N=C/c1ccccc1)c1c(O)c2ccccc2[nH]c1=O	n	u	n	12µM	9.2µM	n
COC(=O)c1ccccc1NC(=O)NN1CCN(C)CC1	n	n	n	n	n	n
O=C(N1CCOCC1)N1c2ccccc2Sc2ccccc21	n	n	n	23µM	u	n
CC1=C(c2ccc(C(C)C)cc2)S(=O)(=O)NC1=NCc1ccc(OC(C)C)cc1	n	x	n	n	n	x
COc1ccccc1CNC(=O)COC(=O)Cc1cccs1	n	n	n	n	n	n
C[C@H]1CN=C(N(C)C)N1CC1CCCC1	n	n	n	n	n	n
COc1cc(NC(=O)c2cccc(C)c2)c(OC)cc1NC(=O)CN1CCCCC1	n	n	n	16.4µM	u	n[11.3 µM]
Cc1cccc(-c2nc(CSCC(=O)N3CCN(c4ccccc4)CC3)c(C)o2)c1	11.2µM	x	n	u	u	x
Cc1cccc(Sc2ccc([N+](=O)[O-])cc2[N+](=O)[O-])n1	n	n	n	3.3µM	3.3µM	x
COc1cc(OC)c(OC)cc1/C=C/c1ccc2ccccc2n1	n	x	n	14µM	11µM	x
COc1ccc(C)cc1NC(=O)N(Cc1ccc(C)o1)C1CCN(C(C)=O)CC1	n	n	n	u	u	n
CCOC(=O)C1(C)CCCCN1C(=O)c1cccc(Cl)c1 (stereo not given)	n	n	n	14.6µM	20.6µM	n
O=S1(=O)c2ccccc2OC(COCc2ccccc2)CN1Cc1ccccc1 (stereo not given)	n	n	n	u	u	n
C[C@]12C(=O)N(c3cccc(F)c3)C(=O)N1[C@H]1c3ccccc3OC[C@@H]1[C@H]2c1ccccc1	n	n	n	u	u	n
O=C(c1ccc2c(c1)OCCO2)C1CCN(S(=O)(=O)c2ccc(F)cc2)CC1	n	n	n	u	n	n
Cc1ccc(Cn2c(C(C)Nc3nc(-c4ccc(F)cc4)cs3)nc3cc(C(F)(F)F)ccc32)cc1 (stereo not given)	n	u	n	u	21µM	n
Cc1ccc(CN2CCN(C/C=C/c3ccc(F)cc3)CC2CCO)o1 (stereo not given)	n	n	n	u	n	x
O=C(CSc1nc(-c2cccs2)nc2cc(=O)[nH]n12)Nc1cccc(C(F)(F)F)c1	n	n	n	n	n	n
CC(c1ccccc1)N(CCC(c1ccccc1)C1CCOC(C)(C)C1)C(=O)c1ccco1 (stereo not given)	u	n	n	18µM	u	n
O=C(CN1CCC(C(O)(c2ccccc2)c2ccccc2)CC1)Nc1cc(Cl)ccc1Cl	n	n	n	20µM	u	n
COc1ccc(N2CCN(Cc3nc(N)nc(Nc4ccc(C)c(Cl)c4)n3)CC2)cc1	n	u	n	16µM	9.2µM	n
Cc1c(C(=O)N2CCOCC2)sc(NC(=O)CCl)c1C#N	n	n	n	12µM	13µM	n
COc1cc(C(=O)Nc2nc3c(s2)Cc2c(Br)ccc(OC)c2-3)cc(OC)c1OC	n	n	n	15µM	15µM	n
COc1ccc(C2=CC(c3ccc(F)cc3)n3ncc(C(=O)Nc4ccc(C)cc4)c3N2)cc1 (stereo not given)	u	n	n	u	u	n
COc1ccccc1C1(O)CCN(CC(=O)Nc2nc(-c3ccccc3)cs2)CC1	u	n	n	u	n	n
COc1ccc(CCNC(=O)c2cc(=O)c3ccc(C)cc3o2)cc1OC	n	n	n	20.6µM	u	n
C/C(=N\NC(=O)c1ccc(Cl)cc1)c1ccc(N2CCOCC2)cc1	n	n	n	n	n	n
CNC(=O)N(O)C1N(/N=C/c2cc(Br)ccc2O)C(=S)SC1(C)C (stereo not given)	u	n	n	u	u	x
COc1cc(C2c3cc4c(cc3CC3COC(=O)N32)OCO4)cc(OC)c1OC (stereo not given)	n	u	n	0.92µM	0.82µM	n
